Measured values published in PubChem BioAssay (NCATS).
Results filed as inconclusive are left out. A call without a number means that no potency is given here. Unmarked numbers belong to inactive results. Activity calls are given as the source filed them. Calls follow the shape of the dose curve; as a rule, active = well fitted curve in the direction sought with a large enough effect; inconclusive = small, poorly fitted or top-dose-only effect, or another doubt; inactive = no such curve, though single readings can be large; an effect the other way counts as inactive or inconclusive.

Assays:
[1] = tested on: HaCat; assay: Cytotoxic Profiling of Annotated Libraries Using Quantitative High-Throughput Screening (AID 1296008); settings: Five cell lines viability, CellTiter-Glo ATP luminescence, 48-72 h; max response: active compounds read low; also: nearly all actives have a fitted effect of over 60% in size; also: potency is read from the fitted curve at half-maximal effect
In short: (§1)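 Cells exposed to compounds for 48 or 72 hr at 37 degrees Celsius. Viability read as ATP-coupled luminescence with CellTiter-Glo after 10 min at room temperature.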

[2] = tested on: KB-3-1; assay: as above; settings: Five cell lines viability, CellTiter-Glo ATP luminescence, 48-72 h; max response: active compounds read low
In short: as §1

[3] = tested on: C33A; assay: Primary qHTS to identify gynecologic anti-cancer compounds using libraries of approved drugs and bioactive compounds (AID 1345084); settings: Gynecologic cancer cell panel viability, ATPlite luminescence, 48 h; series mostly up to 57.5 µM; also: nearly all actives have a fitted effect of over 55% in size; also: potency is read from the fitted curve at half-maximal effect
In short: (§2)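 Five-concentration response, 48 h; readout is ATP-driven luciferase luminescence.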

[4] = tested on: CASKI; assay: as above; settings: Gynecologic cancer cell panel viability, ATPlite luminescence, 48 h; series mostly up to 57.5 µM
In short: as §2

[5] = tested on: Es-2; assay: as above; settings: Gynecologic cancer cell panel viability, ATPlite luminescence, 48 h; series mostly up to 57.5 µM
In short: as §2

[6] = tested on: HeLa; assay: as above; settings: Gynecologic cancer cell panel viability, ATPlite luminescence, 48 h; series mostly up to 57.5 µM
In short: as §2

[7] = tested on: Hek293T; assay: as above; settings: Gynecologic cancer cell panel viability, ATPlite luminescence, 48 h, control line for the selectivity index; series mostly up to 57.5 µM
In short: as §2

[8] = tested on: JEG-3; assay: as above; settings: Gynecologic cancer cell panel viability, ATPlite luminescence, 48 h; series mostly up to 57.5 µM
In short: as §2

[9] = tested on: OV90; assay: as above; settings: Gynecologic cancer cell panel viability, ATPlite luminescence, 48 h; series mostly up to 57.5 µM
In short: as §2

[10] = tested on: CAOV3; assay: as above; settings: Gynecologic cancer cell panel viability, ATPlite luminescence, 48 h; series mostly up to 57.5 µM
In short: as §2

[11] = tested on: SKOV3; assay: as above; settings: Gynecologic cancer cell panel viability, ATPlite luminescence, 48 h; series mostly up to 57.5 µM
In short: as §2

[12] = tested on: NIH3T3; assay: Cytotoxic Profiling of Annotated Libraries Using Quantitative High-Throughput Screening (AID 1296008); settings: Five cell lines viability, CellTiter-Glo ATP luminescence, 48-72 h; max response: active compounds read low; also: nearly all actives have a fitted effect of over 60% in size; also: potency is read from the fitted curve at half-maximal effect
In short: as §1

[13] = tested on: PA-1; assay: Primary qHTS to identify gynecologic anti-cancer compounds using libraries of approved drugs and bioactive compounds (AID 1345084); settings: Gynecologic cancer cell panel viability, ATPlite luminescence, 48 h; series mostly up to 57.5 µM; also: nearly all actives have a fitted effect of over 55% in size; also: potency is read from the fitted curve at half-maximal effect
In short: as §2

[14] = tested on: HACAT; assay: qHTS assay to identify novel small-molecules to repurpose for Merkel cell carcinoma treatment (AID 1296009); settings: MCC and control cell lines, CellTiter-Glo viability, 72 h; at 44.8 µM (top of the series) unless noted; also: nearly all actives have a fitted effect of over 60% in size
In short: (§3)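 Dose-response viability screen; 72 hr exposure at 37 degree celsius; CellTiter-Glo added, 10 min room temperature, luminescence read; RLUs scaled between no-cell and DMSO wells.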

[15] = tested on: NIH3T3; assay: as above; settings: MCC and control cell lines, CellTiter-Glo viability, 72 h; series mostly up to 44.8 µM
In short: as §3

Question: `COc1cc2nc(N3CCN(C(=O)c4ccco4)C4CCCCC43)nc(N)c2cc1OC` (centres undefined) was tested. Which max response [1] did it give?
Answer: 4.28%

Question: And the Potency [2]?
Answer: 20.6 µM (active)

Question: And the Potency [3]?
Answer: inactive

Question: And the Potency [4]?
Answer: inactive

Question: What about the Potency [5] of the same molecule?
Answer: inactive

Question: What about the Potency [6] of the same molecule?
Answer: inactive

Question: And the Potency [7]?
Answer: inactive

Question: What about the Potency [8] of the same molecule?
Answer: inactive

Question: What about the Potency [9] of the same molecule?
Answer: inactive

Question: What does the source list for `Nc1ncnc2c1c(-c1ccc(Cl)cc1)nn2-c1cccc(-c2cnnn2Cc2cccc(-c3ccccc3)c2)c1`?
Answer: max response [1]: -3.38%; max response [2]: -15.9%; Potency [3]: inactive; Potency [10]: inactive; Potency [4]: inactive; Potency [6]: inactive; Potency [7]: inactive; Potency [8]: inactive; Potency [9]: inactive; Potency [11]: inactive

Question: With `CCOC(=O)N1CCC(CN(Cc2ccc(Cl)cc2)Cc2ccc([N+](=O)[O-])s2)C1` (centres undefined) as the molecule, how does the max response [1] read?
Answer: -2.73%

Question: And the max response [12]?
Answer: -3.24%

Question: And the Potency [3]?
Answer: inactive

Question: What about the Potency [10] of the same molecule?
Answer: inactive

Question: And the Potency [4]?
Answer: inactive

Question: What about the Potency [5] of the same molecule?
Answer: inactive

Question: What about the Potency [6] of the same molecule?
Answer: inactive

Question: And the Potency [7]?
Answer: inactive

Question: And the Potency [8]?
Answer: inactive

Question: What about the Potency [9] of the same molecule?
Answer: inactive

Question: What about the Potency [13] of the same molecule?
Answer: inactive

Question: For `Cc1cnc(-c2ccccc2C(C)C)nc1NCc1ccc(-n2ccnn2)cc1`, which max response [1] is on record?
Answer: -29.3%

Question: And the max response [12]?
Answer: -17%

Question: And the Potency [3]?
Answer: inactive

Question: And the Potency [10]?
Answer: inactive

Question: What about the Potency [4] of the same molecule?
Answer: inactive

Question: And the Potency [5]?
Answer: inactive

Question: What about the Potency [6] of the same molecule?
Answer: inactive

Question: What about the Potency [7] of the same molecule?
Answer: inactive

Question: What about the Potency [8] of the same molecule?
Answer: inactive

Question: And the Potency [9]?
Answer: inactive

Question: And the Potency [13]?
Answer: inactive

Question: What does the source list for `C[C@H]1CC[C@@]2(OC1)O[C@H]1CC3[C@@H]4CC[C@@H]5C[C@@H](O[C@@H]6O[C@H](CO)[C@@H](O[C@@H]7O[C@@H](C)[C@H](O)[C@@H](O)[C@H]7O)[C@H](O)[C@H]6O[C@@H]6O[C@H](CO)[C@@H](O)[C@H](O)[C@H]6O)CC[C@]5(C)C4CC[C@]3(C)[C@H]1[C@@H]2C` (some centres undefined)?
Answer: max response [1]: -24.5%; max response [2]: 0.898%; activity change, negative = cytotoxicity [3]: -15.7% [at 11.6 µM]; activity change, negative = cytotoxicity [10]: -14.9% [at 11.6 µM]; activity change, negative = cytotoxicity [4]: 2.17% [at 11.6 µM]; activity change, negative = cytotoxicity [5]: 0.261% [at 11.6 µM]; activity change, negative = cytotoxicity [6]: 24.8% [at 11.6 µM]; activity change, negative = cytotoxicity [7]: -22.5% [at 11.6 µM]; activity change, negative = cytotoxicity [8]: 3.99% [at 11.6 µM]; activity change, negative = cytotoxicity [9]: -17.7% [at 11.6 µM]; activity change, negative = cytotoxicity [11]: -15.8% [at 11.6 µM]

Question: `O=C(Nc1nc2cc(C(F)(F)F)cc(NC3CC3)n2n1)c1cccnc1` was tested. Which Potency [1] did it give?
Answer: 4.61 µM (active)

Question: What about the Potency [2] of the same molecule?
Answer: 5.8 µM (active)

Question: What about the Potency [3] of the same molecule?
Answer: inactive

Question: And the Potency [10]?
Answer: inactive

Question: And the Potency [6]?
Answer: 12.6 µM (active)

Question: And the Potency [8]?
Answer: 10 µM (active)

Question: What about the Potency [9] of the same molecule?
Answer: inactive

Question: And the Potency [13]?
Answer: 7.08 µM (active)

Question: Which results are given for `C/C=C/C=C/c1cc2c(C=O)c(O)c(CC=C(C)C)cc2o1`?
Answer: outcome [1]: inactive; max response [12]: 1.86%; outcome [14]: inactive; Potency [3]: inactive; Potency [10]: inactive; Potency [4]: inactive; Potency [5]: inactive; Potency [6]: inactive; Potency [7]: inactive; Potency [8]: inactive; Potency [9]: inactive; Potency [13]: inactive; Potency [11]: inactive

Question: `Cc1cn2cc(C(=O)N(C)CCO)cc(NC3CCOc4cccc(C)c43)c2n1` (centres undefined) was tested. Which max response [1] did it give?
Answer: -18.4%

Question: And the outcome [2]?
Answer: inactive

Question: What about the Potency [3] of the same molecule?
Answer: inactive

Question: What about the Potency [10] of the same molecule?
Answer: inactive

Question: What about the Potency [4] of the same molecule?
Answer: inactive

Question: And the Potency [5]?
Answer: inactive

Question: What about the Potency [6] of the same molecule?
Answer: inactive

Question: What about the Potency [7] of the same molecule?
Answer: inactive

Question: And the Potency [8]?
Answer: inactive

Question: And the Potency [9]?
Answer: inactive

Question: And the Potency [13]?
Answer: inactive

Question: And the Potency [11]?
Answer: inactive

Question: How did the outcome [1] turn out when `Nc1nc2c(c(N3CC[C@@H](N)C3)n1)CCCc1ccccc1-2` was run?
Answer: inactive

Question: What about the max response [12] of the same molecule?
Answer: -2.56%

Question: And the outcome [14]?
Answer: inactive

Question: And the Potency [3]?
Answer: inactive

Question: What about the Potency [4] of the same molecule?
Answer: inactive

Question: And the Potency [5]?
Answer: inactive

Question: And the Potency [6]?
Answer: inactive

Question: And the Potency [8]?
Answer: inactive

Question: And the Potency [13]?
Answer: inactive

Question: And the Potency [11]?
Answer: 28.2 µM (active)

Question: Which results are given for `O=S(=O)(c1ccc(Cl)cc1)N1CCN(c2ccnc3cc(Cl)ccc23)CC1`?
Answer: outcome [1]: inactive; max response [12]: 3.17%; outcome [14]: inactive; Potency [10]: inactive; Potency [4]: inactive; Potency [5]: inactive; Potency [6]: inactive; Potency [7]: inactive; Potency [8]: inactive; Potency [9]: inactive; Potency [13]: inactive; Potency [11]: inactive

Question: `CC[N+]1(C/C2=C/CCCCCC2)CCC(NC(=O)C2c3cc(Cl)ccc3Oc3ccc(Cl)cc32)CC1` (centres undefined) was tested. Which max response [1] did it give?
Answer: -26%

Question: And the outcome [12]?
Answer: inactive

Question: And the Potency [15]?
Answer: inactive

Question: And the Potency [3]?
Answer: inactive

Question: What about the Potency [10] of the same molecule?
Answer: inactive

Question: And the Potency [4]?
Answer: inactive

Question: And the Potency [5]?
Answer: inactive

Question: What about the Potency [6] of the same molecule?
Answer: inactive

Question: What about the Potency [7] of the same molecule?
Answer: inactive

Question: And the Potency [8]?
Answer: inactive

Question: What about the Potency [9] of the same molecule?
Answer: inactive

Question: And the Potency [13]?
Answer: inactive

Question: What about the Potency [11] of the same molecule?
Answer: inactive

Question: Which max response [1] does the source give for `C=C1C(=O)O[C@@H]2C[C@@]3(C)C[C@@H](O)C[C@H](C)C3=C[C@H]12` here?
Answer: -8.34%

Question: What about the outcome [2] of the same molecule?
Answer: inactive

Question: And the Potency [3]?
Answer: inactive

Question: What about the Potency [10] of the same molecule?
Answer: inactive

Question: And the Potency [4]?
Answer: inactive

Question: What about the Potency [6] of the same molecule?
Answer: inactive

Question: And the Potency [7]?
Answer: inactive

Question: What about the Potency [8] of the same molecule?
Answer: inactive

Question: What about the Potency [9] of the same molecule?
Answer: inactive

Question: And the Potency [13]?
Answer: inactive

Question: What about the Potency [11] of the same molecule?
Answer: inactive

Question: Which results are given for `Cc1ccc(N2CCN(S(=O)(=O)N3CCCCC3)CC2)c(C)c1`?
Answer: outcome [1]: inactive; max response [12]: 4.82%; outcome [14]: inactive; Potency [3]: inactive; Potency [10]: inactive; Potency [4]: inactive; Potency [5]: inactive; Potency [6]: inactive; Potency [7]: inactive; Potency [8]: inactive; Potency [9]: inactive; Potency [13]: inactive; Potency [11]: inactive
